Calls of active or inactive are those of the source. The calls were made as follows: active = hit-call score of the fitted dose curve at least 0.9, where 1 is the maximum; inactive = score below 0.9.

A short description of this assay: ATG_Sox_CIS: Attagene CIS-FACTORIAL HepG2 Assay for human SRY-box transcription factor (SOX) (AID 2282960). The conditions noted are these: HepG2 Attagene cis-factorial SOX reporter, mRNA; actives raise or lower the signal. How it is done: ATG_CIS is a cell-based, multiplexed-readout assay that uses HepG2, a human liver cell line, with measurements taken at 24 hours after chemical dosing in a 24-well plate.ATG_Sox_CIS is one of 52 assay component(s) measured or calculated from the ATG_CIS assay. It is designed to make measurements of mRNA induction, a form of inducible reporter, as detected with fluorescence intensity signals by Reverse transcription polymerase chain reaction (RT-PCR) and Capillary electrophoresis technology.Data from the assay component ATG_Sox_CIS was analyzed into 1 assay endpoint. This assay endpoint, ATG_Sox_CIS, was analyzed with bidirectional fitting relative to DMSO as the negative control and baseline of activity. Using a type of inducible reporter, measures of mRNA for gain or loss-of-signal activity can be used to understand the reporter gene at the transcription factor-level as they relate to the gene SOX1. Furthermore, this assay endpoint can be referred to as a primary readout, because this assay has produced multiple assay endpoints where this one serves a reporter gene function. To generalize the intended target to other relatable targets, this assay endpoint is annotated to the dna binding intended target family, where the subfamily is HMG box protein.
Human liver HepG2 cells are transiently transfected with multiple reporter transcription units (MRTUs) in 6-well plates using FuGene 6 reagent (Roche; 3 ml FuGene/1 mg DNA). The MRTU constructs are regulated by a cis-regulating element (promoter). […] A major difference between the CIS and TRANS system is that in CIS activities of endogenous TFs are measured, whereas the TRANS assay evaluates changes in activities of exogenous, chimeric NR-Gal4 proteins. […] At the end of 24 hour incubation, total RNA was isolated using TriZol reagent (Invitrogen). The isolated RNA is then reverse-transcribed using oligo(dT) primer and Mo-MLV reverse transcriptase (Invitrogen) with DNAse I (Ambion) treatment for 30 min. The one-tenth of the produced cDNA was amplified by PCR using Taq DNA polymerase (Invitrogen) and two reporter sequence-specific primers. The PCR products were fluorescently labeled by primer extension with 6-arboxyfluorescein (6-FAM) 5'-labeled reporter sequence-specific primer (2 min at 95 C, 20 s at 68 C and 10 min at 72 C) and these products were digested with 5U of HpaI (New England Biolabs) for 2h at 37 C. The fragments were purified using Qiaquick PCR columns (Qiagen), analyzed on an ABI 3130xL genetic analyzer (Applied Biosystems) with peak positions identified by using a set of X-rhodamine (ROX)-labeled MapMarker1000 molecular weight standards (BioVentures). The raw capillary electrophoresis data was processed using Attagraph software (Attagene).
With `Cc1c(C(=O)O)c(O)cc2c1C(=O)c1c(O)c([C@@H]3O[C@H](CO)[C@@H](O)[C@H](O)[C@H]3O)c(O)c(O)c1C2=O`, the call was inactive.

As to `CCCc1cc(=O)[nH]c(=S)[nH]1`, the call was inactive.

As for `c1cc(-c2ccncc2)ccn1`, the outcome was inactive.

Consider `CCCCCCCCCCO`, for which the compound was classed as inactive.

On to `CCCCCC(=O)O`, for which the compound was called inactive.

With `CCCCOC(=O)CCCCCCCCC(=O)OCCCC`, the outcome was inactive.

For `CC(C)c1ccc(C(=O)N=C(N)N)cc1S(C)(=O)=O`, the call was inactive.

Regarding `OC[C@@H](O)[C@@H](O)[C@H](O)[C@H](O)CO`, the result was inactive.

As for `CCCCCCCCCCCCCO`, the compound was classed as inactive.

As to `CCCCCCCCCCCCCCCCCC(=O)O`, the call was inactive.

Consider `Cc1ccc(C(C)C)c(O)c1`, for which the result was inactive.

Consider `Cc1cccc(Nc2cc(Cl)nc(SCC(=O)O)n2)c1C`, for which the call was inactive.

For `COc1ccc2c(c1)c(CC(=O)O)c(C)n2C(=O)c1ccc(Cl)cc1`, the compound was classed as inactive.

Usually AC50 stands for the midpoint of the concentration-response curve, whichever way the signal moves. As to `COc1cc(/C=C/C(=O)CC(=O)/C=C/c2ccc(O)c(OC)c2)ccc1O`, the concentration at half-maximal activity (AC50) was 43.1 µM (active).

Take `CC(CO)OC(C)CO` (stereo not given) (tested in a mixture with another compound): the result was inactive.

Regarding `CCCCCCC(=O)OCC`, the compound was classed as inactive.

Consider `C=CCOC(=O)c1ccccc1C(=O)OCC=C`, for which the compound was classed as inactive.

Regarding `Cc1oc(-c2ccccc2)nc1CCOc1cccc2c1ccn2CCC(=O)O`, the outcome was inactive.

As for `O=C(O)Cc1ccccc1Nc1c(Cl)cccc1Cl`, the call was inactive.

As to `COCCOCCOC`, the compound was classed as inactive.

For the compound `CC(=O)OC/C=C(\C)CCC=C(C)C`, the result was inactive.

Take `Cc1cccc([N+](=O)[O-])c1C`: the call was inactive.

`C1CCC(SSC2CCCCC2)CC1`: the result was inactive.

For `Cc1ccc(C)c(C)c1`, the call was inactive.

`NC(=O)Cn1c(=O)cc(CCN2CCN(c3nccc4sccc34)CC2)c2ccc(F)cc21`: the call was inactive.

In the case of `CN1CCCC1=O`, the call was inactive.

On to `Cc1ccccc1Cl`, for which the call was inactive.

For `CC1=C(/C=C/C(C)=C/C=C/C(C)=C/CO)C(C)(C)CCC1`, the compound was called inactive.

For `C[C@]12C=CC(=O)C=C1CC[C@@H]1[C@@H]2C(=O)C[C@@]2(C)[C@H]1CC[C@]2(O)C(=O)CO`, the compound was called inactive.

`Oc1ccc2ccccc2c1N=Nc1ccccc1`: the compound was called inactive.

Consider `O=[N+]([O-])C(CO)(CO)CO`, for which the call was inactive.

Regarding `CC1(C)CC(N=C=O)CC(C)(CN=C=O)C1` (stereo not given), the call was inactive.

With `Cc1ccc2ncccc2c1`, the outcome was inactive.

Regarding `CC(=O)OCCOCCOCCOC(C)=O`, the call was inactive.

For `Nc1ccc(S(=O)(=O)c2ccc(N)cc2)cc1`, the compound was called inactive.

As to `CCOc1ccc2c(c1)C(C)=CC(C)(C)N2`, the compound was classed as inactive.

For the compound `CCCCCCCC=O`, the outcome was inactive.

With `CNC(=O)[C@H]1O[C@@H](n2cnc3c(NCc4cc(Cl)ccc4OCc4cc(C)no4)ncnc32)[C@H](O)[C@@H]1N`, the call was inactive.

As for `CCCCCCOCCO`, the outcome was inactive.

Take `CC(=O)C(C)=CC1C(C)=CCCC1(C)C` (stereo not given): the result was inactive.
